Measured values as given in the supplement of paper PMC10849652.
About 8,800 targets were measured; listed, in parts, are those with a hit and a random draw of the rest. About 0.5% of all pairs of compound and target were hits. A number with no mark means an inactive call.

What was measured:
Experiment in all cases: log2 fold change, soluble protein after heating vs DMSO (PISA); higher = thermal stabilisation; K562 lysate, 10 uM; active = over 0.2 and 3.5 SD of the protein, either way, in both replicates (recomputed)
ibrutinib = compound: C=CC(=O)N1CCC[C@@H](n2nc(-c3ccc(Oc4ccccc4)cc3)c3c(N)ncnc32)C1 [ibrutinib]
Outline: (§1)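 Following dounce homogenisation of K562 pellets in PBS pH 7.4 with 1 mM MgCl2, crude extract at 1 mg/mL protein was incubated for 30 min with 10 μM compound. Aliquots were then heated for 3 min over 48°C-58°C and pooled, NP-40 was added to 0.5% at 4°C, and soluble protein was recovered as the supernatant at 21,000xg for 90 min. Channel-sum-equalised TMTpro 16plex LC-MS/MS quantified this protein. Each value, from duplicates, is a log-two fold change in thermal stability relative to solvent controls.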

[1] = compound: CC(=O)c1cnc2ccc(-c3cc(Cl)c(O)c(Cl)c3)nc2c1N[C@H]1CC[C@H](CN(C)C)CC1
Outline: as §1

ralimetinib = compound: CC(C)(C)Cn1c(N)nc2ccc(-c3[nH]c(C(C)(C)C)nc3-c3ccc(F)cc3)nc21 [ralimetinib]
Outline: as §1

[2] = compound: CC(C)(O)CC(=O)NCCn1ccc2ncnc(Nc3ccc(Oc4cccc(C(F)(F)F)c4)c(Cl)c3)c21
Outline: as §1

[3] = compound: CC(C)C1=C2N=C(C=C(N2N=C1)NCC3=CC=CC=C3)NCCCCCCN
Outline: as §1

[4] = compound: CC1=C(C(CC(=O)N1)C2=CC=C(C=C2)C(F)(F)F)C(=O)NC3=C(C=C4C(=C3)C=NN4)F
Outline: as §1

[5] = compound: CC1=C(C2=C(C=C1)C(=O)C3=CC=CC=C3N2CCCN)C
Outline: as §1

[6] = compound: CC1=C(C=C(C=C1)NC(=O)C2=CC(=CC=C2)C(C)(C)C#N)NC3=CC4=C(C=C3)N=CN(C4=O)C
Outline: as §1

[7] = compound: CC1=C(C=C(C=C1)NC(=O)C2=CC(=CC=C2)N(C)C)NC(=O)C3=CC=C(C=C3)O
Outline: as §1

[8] = compound: CC1=CC=C(C=C1)SC2=C3C=C(SC3=CN=C2)C(=O)N
Outline: as §1

Sequence of UniProt Q9P0P0 (Q9P0P0 whole entry, looked up): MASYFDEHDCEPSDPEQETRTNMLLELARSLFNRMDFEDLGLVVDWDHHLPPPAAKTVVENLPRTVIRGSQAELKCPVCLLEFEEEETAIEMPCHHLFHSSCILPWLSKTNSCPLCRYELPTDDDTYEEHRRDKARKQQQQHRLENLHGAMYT
Sequence of UniProt Q9BVS4 (Q9BVS4 whole entry, looked up): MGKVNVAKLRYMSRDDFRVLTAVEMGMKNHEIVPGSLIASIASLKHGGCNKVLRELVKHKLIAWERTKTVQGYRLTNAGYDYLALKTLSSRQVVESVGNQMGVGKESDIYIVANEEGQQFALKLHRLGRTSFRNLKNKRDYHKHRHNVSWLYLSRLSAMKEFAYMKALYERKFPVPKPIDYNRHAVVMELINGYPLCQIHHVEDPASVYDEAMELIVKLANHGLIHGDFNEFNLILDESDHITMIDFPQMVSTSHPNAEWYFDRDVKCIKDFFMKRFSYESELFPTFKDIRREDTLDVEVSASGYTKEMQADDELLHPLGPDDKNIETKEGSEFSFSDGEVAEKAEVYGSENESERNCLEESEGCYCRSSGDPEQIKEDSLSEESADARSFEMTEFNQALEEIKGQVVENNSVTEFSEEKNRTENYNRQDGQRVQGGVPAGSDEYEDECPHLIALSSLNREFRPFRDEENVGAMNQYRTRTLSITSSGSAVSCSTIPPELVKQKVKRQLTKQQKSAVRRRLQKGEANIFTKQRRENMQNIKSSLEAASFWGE
Sequence of UniProt Q9GZR2 (Q9GZR2 whole entry, looked up): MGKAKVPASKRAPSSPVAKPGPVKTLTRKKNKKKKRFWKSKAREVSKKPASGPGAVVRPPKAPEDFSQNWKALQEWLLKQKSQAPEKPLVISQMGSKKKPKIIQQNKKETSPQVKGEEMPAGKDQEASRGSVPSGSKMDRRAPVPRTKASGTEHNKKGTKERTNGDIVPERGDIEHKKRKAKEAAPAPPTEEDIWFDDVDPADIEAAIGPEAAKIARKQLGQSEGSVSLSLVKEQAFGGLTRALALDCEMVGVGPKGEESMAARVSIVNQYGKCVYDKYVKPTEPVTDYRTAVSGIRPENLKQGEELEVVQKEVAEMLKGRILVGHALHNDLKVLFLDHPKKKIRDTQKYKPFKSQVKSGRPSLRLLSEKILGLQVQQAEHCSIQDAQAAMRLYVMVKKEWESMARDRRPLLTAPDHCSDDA
Sequence of UniProt Q9BTD8 (Q9BTD8 whole entry, looked up): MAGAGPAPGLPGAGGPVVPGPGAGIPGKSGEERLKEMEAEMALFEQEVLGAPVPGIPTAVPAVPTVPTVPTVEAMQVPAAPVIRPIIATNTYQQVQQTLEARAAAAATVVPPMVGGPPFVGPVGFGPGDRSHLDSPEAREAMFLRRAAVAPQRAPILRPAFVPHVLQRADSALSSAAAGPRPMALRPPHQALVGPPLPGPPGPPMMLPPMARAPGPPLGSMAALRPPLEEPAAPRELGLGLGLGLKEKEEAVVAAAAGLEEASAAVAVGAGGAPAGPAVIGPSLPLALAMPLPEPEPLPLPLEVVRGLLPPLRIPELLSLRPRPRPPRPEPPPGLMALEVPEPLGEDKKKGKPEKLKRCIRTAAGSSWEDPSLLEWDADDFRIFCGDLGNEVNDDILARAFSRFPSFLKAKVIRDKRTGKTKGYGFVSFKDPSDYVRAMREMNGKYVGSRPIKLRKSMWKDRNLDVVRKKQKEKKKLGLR
Sequence of UniProt Q14644 (Q14644 whole entry, looked up): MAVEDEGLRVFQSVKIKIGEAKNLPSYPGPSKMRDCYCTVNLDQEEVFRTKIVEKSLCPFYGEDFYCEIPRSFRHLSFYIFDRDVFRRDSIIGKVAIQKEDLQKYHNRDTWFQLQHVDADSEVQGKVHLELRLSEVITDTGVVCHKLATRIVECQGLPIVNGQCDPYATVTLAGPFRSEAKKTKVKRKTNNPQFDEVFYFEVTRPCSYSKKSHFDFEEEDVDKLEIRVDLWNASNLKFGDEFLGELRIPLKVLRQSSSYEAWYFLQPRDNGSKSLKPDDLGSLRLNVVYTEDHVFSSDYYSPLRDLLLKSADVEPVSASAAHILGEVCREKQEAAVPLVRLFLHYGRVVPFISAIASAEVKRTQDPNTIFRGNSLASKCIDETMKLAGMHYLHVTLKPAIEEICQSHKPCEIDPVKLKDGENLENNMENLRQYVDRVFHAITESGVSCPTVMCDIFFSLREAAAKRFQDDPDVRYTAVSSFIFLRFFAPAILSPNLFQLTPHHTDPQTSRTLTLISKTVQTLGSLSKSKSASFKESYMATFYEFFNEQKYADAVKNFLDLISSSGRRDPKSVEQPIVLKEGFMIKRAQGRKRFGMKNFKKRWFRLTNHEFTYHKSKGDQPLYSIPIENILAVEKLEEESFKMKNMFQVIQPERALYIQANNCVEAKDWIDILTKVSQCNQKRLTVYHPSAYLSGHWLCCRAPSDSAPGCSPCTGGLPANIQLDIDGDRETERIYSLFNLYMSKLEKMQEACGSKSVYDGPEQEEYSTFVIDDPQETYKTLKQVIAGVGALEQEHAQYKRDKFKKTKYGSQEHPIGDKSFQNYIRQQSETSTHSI
Sequence of UniProt Q53S08 (Q53S08 whole entry, looked up): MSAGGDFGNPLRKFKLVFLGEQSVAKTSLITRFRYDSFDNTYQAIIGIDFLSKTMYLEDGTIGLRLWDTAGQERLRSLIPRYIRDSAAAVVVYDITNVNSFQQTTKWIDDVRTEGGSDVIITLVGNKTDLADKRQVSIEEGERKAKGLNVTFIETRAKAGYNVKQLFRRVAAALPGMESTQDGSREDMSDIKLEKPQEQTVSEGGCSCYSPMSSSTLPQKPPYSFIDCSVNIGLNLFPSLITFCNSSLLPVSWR
Sequence of UniProt O00767 (O00767 whole entry, looked up): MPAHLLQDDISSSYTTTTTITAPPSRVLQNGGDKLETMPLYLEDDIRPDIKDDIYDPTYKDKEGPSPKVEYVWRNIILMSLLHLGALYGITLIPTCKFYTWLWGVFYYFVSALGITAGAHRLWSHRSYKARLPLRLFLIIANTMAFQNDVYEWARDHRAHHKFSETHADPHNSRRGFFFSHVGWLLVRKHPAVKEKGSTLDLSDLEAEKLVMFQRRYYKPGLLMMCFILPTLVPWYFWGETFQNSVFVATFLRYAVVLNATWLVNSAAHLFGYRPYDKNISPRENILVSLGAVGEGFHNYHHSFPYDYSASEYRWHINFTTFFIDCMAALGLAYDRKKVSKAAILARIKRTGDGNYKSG
Sequence of UniProt Q4ADV7 (Q4ADV7 whole entry, looked up): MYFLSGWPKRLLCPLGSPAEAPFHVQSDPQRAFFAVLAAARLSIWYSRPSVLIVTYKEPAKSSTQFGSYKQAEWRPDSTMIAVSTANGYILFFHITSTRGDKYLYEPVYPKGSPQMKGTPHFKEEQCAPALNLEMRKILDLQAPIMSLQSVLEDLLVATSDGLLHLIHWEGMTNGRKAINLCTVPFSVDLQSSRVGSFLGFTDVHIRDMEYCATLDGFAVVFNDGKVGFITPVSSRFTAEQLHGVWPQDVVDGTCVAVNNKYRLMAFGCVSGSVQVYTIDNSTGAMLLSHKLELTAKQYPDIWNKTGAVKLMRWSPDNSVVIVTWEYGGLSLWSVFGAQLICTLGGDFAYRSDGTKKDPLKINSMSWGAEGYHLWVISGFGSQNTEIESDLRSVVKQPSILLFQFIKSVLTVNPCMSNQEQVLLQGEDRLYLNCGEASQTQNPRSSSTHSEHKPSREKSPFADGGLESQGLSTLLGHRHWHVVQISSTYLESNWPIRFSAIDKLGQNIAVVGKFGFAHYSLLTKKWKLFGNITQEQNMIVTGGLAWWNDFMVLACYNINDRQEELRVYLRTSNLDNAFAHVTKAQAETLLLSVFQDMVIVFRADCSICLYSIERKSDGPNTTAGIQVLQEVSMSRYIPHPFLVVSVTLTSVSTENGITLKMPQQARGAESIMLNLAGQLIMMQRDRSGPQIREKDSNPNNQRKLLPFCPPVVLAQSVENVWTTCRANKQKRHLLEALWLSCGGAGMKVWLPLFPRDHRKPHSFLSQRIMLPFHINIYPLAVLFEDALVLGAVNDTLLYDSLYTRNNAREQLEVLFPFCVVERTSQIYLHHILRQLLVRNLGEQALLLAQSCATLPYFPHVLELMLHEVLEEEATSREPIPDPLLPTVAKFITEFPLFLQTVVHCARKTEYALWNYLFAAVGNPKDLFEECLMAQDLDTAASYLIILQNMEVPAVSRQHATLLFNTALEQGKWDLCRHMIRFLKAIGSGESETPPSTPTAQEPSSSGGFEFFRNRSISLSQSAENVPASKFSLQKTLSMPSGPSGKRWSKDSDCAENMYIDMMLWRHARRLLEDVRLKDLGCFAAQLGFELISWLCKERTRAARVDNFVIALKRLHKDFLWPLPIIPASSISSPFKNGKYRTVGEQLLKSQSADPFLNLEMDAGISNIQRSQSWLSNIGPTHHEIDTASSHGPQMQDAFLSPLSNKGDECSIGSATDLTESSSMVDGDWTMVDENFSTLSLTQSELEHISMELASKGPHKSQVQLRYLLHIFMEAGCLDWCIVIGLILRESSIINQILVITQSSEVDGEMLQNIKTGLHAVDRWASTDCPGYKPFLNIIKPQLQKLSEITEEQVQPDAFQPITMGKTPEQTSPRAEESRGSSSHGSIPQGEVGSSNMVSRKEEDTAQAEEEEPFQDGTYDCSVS
Sequence of UniProt Q9H0R6 (Q9H0R6 whole entry, looked up): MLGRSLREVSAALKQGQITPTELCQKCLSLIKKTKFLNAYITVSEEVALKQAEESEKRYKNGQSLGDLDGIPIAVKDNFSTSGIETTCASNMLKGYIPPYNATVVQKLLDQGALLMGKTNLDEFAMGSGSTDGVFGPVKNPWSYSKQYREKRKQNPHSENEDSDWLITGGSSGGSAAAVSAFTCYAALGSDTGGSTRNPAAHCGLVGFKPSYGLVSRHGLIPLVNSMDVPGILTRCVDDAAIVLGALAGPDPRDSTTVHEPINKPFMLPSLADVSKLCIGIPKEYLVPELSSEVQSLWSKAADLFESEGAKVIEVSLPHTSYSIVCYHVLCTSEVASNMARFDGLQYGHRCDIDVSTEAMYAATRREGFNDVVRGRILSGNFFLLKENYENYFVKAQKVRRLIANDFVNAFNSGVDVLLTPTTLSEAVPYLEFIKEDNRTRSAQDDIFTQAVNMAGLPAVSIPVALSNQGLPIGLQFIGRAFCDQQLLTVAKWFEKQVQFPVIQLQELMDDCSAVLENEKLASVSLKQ

Row | Target | log2 fold change (ibrutinib) | log2 fold change [1] | log2 fold change (ralimetinib) | log2 fold change [2] | log2 fold change [3] | log2 fold change [4] | log2 fold change [5] | log2 fold change [6] | log2 fold change [7] | log2 fold change [8]
1 | RPS29 (UniProt P62273) | 0.002 | 0.025 | -0.138 | 0.03 | -0.109 | 0.086 | -0.093 | -0.108 | -0.068 | 0.058
2 | RPL37A (UniProt P61513) | -0.005 | 0.002 | -0.041 | 0.03 | -0.009 | -0.021 | -0.032 | 0.038 | 0.004 | 0.051
3 | RIPK1 (UniProt Q13546) | -0.02 | -0.025 | -0.009 | -0.011 | 0.018 | 0.001 | -0.013 | 0.001 | -0.02 | 0.003
4 | RSU1 (UniProt Q15404) | 0 | 0.005 | -0.005 | -0.02 | 0.005 | 0.019 | -0.022 | -0.017 | -0.027 | -0.012
5 | RBBP7 (UniProt Q16576) | 0.062 | 0.018 | 0.018 | 0 | -0.042 | -0.003 | 0.014 | -0.114 | 0.002 | -0.03
6 | RIOK3 (UniProt O14730) | -0.021 | -0.013 | 0.055 | 0 | 0.054 | -0.011 | -0.023 | 0.001 | 0.011 | -0.093
7 | RIOK2 (UniProt Q9BVS4) | -0.012 | 0.512 (active) | 0.026 | -0.014 | -0.021 | -0.018 | -0.011 | -0.016 | 0.013 | 0.052
8 | RNF181 (UniProt Q9P0P0) | 0.043 | -0.024 | -0.001 | -0.006 | -0.005 | -0.056 | 0.008 | 0.03 | 0 | 0.013
9 | RPL8 (UniProt P62917) | 0.031 | 0.007 | 0.01 | -0.002 | -0.008 | 0.012 | -0.045 | -0.076 | -0.013 | 0.011
10 | RRM1 (UniProt P23921) | 0.025 | 0 | 0.005 | -0.01 | 0.022 | 0 | -0.033 | -0.009 | 0.024 | 0.016
11 | RAB6D (UniProt Q53S08) | 0 | 0.013 | -0.011 | -0.087 | 0.014 | -0.113 | -0.057 | 0.009 | 0.009 | -0.026
12 | RCC1 isoform 2 (UniProt P18754) | -0.008 | 0.012 | 0.041 | 0.019 | 0.015 | -0.048 | -0.037 | -0.01 | 0.036 | 0.01
13 | QTRT2 isoform 4 (UniProt Q9H974) | 0.01 | 0.002 | 0.014 | -0.028 | -0.014 | -0.035 | 0.006 | -0.025 | -0.003 | -0.013
14 | RPL31 (UniProt P62899) | -0.031 | -0.011 | 0.009 | -0.022 | 0.003 | -0.06 | -0.043 | -0.013 | -0.021 | 0.016
15 | SCO1 (UniProt O75880) | 0.029 | 0.006 | -0.006 | -0.072 | -0.11 | 0.044 | -0.011 | 0.021 | -0.065 | -0.023
16 | RBM42 (UniProt Q9BTD8) | 0.071 | 0.02 | -0.011 | -0.007 | 0.081 | 0.025 | 0.04 | -0.028 | -0.005 | 0.069
17 | RANBP6 (UniProt O60518) | -0.034 | -0.05 | 0.025 | -0.066 | -0.034 | -0.005 | -0.017 | -0.009 | 0.026 | 0.009
18 | RAE1 (UniProt P78406) | -0.033 | -0.01 | 0.007 | 0.185 | -0.007 | -0.022 | 0.012 | -0.064 | 0.011 | 0.023
19 | SBF1 isoform 4 (UniProt O95248) | 0.086 | 0.116 | 0 | -0.021 | -0.079 | 0.045 | -0.039 | -0.012 | 0.054 | 0.079
20 | REXO4 (UniProt Q9GZR2) | 0.014 | 0.027 | 0.021 | 0.074 | -0.024 | 0.023 | -0.053 | -0.043 | 0.056 | 0.008
21 | RCOR1 (UniProt Q9UKL0) | 0.016 | -0.001 | 0.023 | -0.028 | 0.264 | 0 | 0.013 | -0.049 | 0.02 | 0.021
22 | REL isoform 2 (UniProt Q04864) | 0.032 | 0.015 | 0.06 | -0.003 | 0.005 | -0.018 | 0.038 | 0.022 | -0.023 | 0.049
23 | RIC1 (UniProt Q4ADV7) | -0.129 | -0.052 | 0.046 | -0.074 | 0.038 | -0.032 | -0.065 | 0.113 | 0.027 | -0.006
24 | RASA3 (UniProt Q14644) | 0 | -0.031 | -0.012 | -0.054 | 0.02 | -0.048 | 0.031 | -0.026 | -0.018 | -0.078
25 | SDHC (UniProt Q99643) | 0.033 | -0.012 | 0.064 | -0.035 | -0.05 | -0.015 | -0.013 | -0.026 | 0.023 | 0.044
26 | RELN (UniProt P78509) | 0.011 | -0.237 (active) | 0.011 | -0.038 | -0.039 | -0.01 | 0 | -0.002 | 0.041 | 0.09
27 | RCOR3 isoform 3 (UniProt Q9P2K3) | -0.009 | -0.03 | 0.014 | -0.004 | 0.011 | 0 | 0.002 | -0.038 | 0.002 | -0.011
28 | SCD (UniProt O00767) | -0.06 | -0.053 | 0.059 | -0.009 | -0.052 | 0.032 | 0.047 | 0.02 | -0.085 | -0.128
29 | QRSL1 (UniProt Q9H0R6) | -0.171 | -0.059 | 0.018 | -0.064 | 0.066 | -0.003 | -0.073 | -0.041 | 0.027 | 0.076
30 | RPLP0P6 (UniProt Q8NHW5) | 0.064 | -0.005 | -0.01 | -0.02 | -0.009 | -0.052 | -0.028 | 0.015 | 0.01 | -0.017
